ST2 IL33 inh: inhibitors of human ST2 (IL1RL1) binding to IL-33, primary screen, biochemical, AlphaLISA. 78,000 tested, 2.3% active. AlphaLISA ST2-Fc/biotin-IL-33 interaction, 1 h. Interleukin-1 receptor-like 1 (Homo sapiens), Q01638. inhibition, % for hits at 17 µM; in the data active = inhibition above about 30%
Target sequence (Q01638 whole entry, looked up): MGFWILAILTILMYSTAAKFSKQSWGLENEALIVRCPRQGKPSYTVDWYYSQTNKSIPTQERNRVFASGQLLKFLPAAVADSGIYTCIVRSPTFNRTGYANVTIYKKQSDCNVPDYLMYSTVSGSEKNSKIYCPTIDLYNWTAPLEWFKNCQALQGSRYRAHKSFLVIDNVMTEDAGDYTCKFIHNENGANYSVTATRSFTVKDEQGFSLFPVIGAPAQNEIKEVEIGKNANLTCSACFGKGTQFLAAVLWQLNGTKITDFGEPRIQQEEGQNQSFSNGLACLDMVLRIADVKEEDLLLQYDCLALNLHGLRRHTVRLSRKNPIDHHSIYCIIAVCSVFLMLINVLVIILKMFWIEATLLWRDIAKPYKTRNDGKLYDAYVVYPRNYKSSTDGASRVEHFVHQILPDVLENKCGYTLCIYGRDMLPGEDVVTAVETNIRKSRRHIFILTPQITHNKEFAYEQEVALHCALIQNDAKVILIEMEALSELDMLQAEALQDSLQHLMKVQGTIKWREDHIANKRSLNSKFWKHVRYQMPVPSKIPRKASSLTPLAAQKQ
Large screens that a line does not name were inactive. The sample as a whole holds a higher share of hits than the screen did.

O=C(NS(=O)(=O)c1ccc(NS(=O)(=O)c2cccs2)cc1)c1ccccc1	none
O=C(Nc1cccc(F)c1)Nc1ccnn1C1CCN(C(=O)[C@@H]2C[C@H]2c2ccccc2)CC1	none
C=C(C)COc1ccc2cc(-c3nc4ccccc4s3)c(=O)oc2c1	none
Cc1cc(C)n2nc(SC(C)C(=O)NC3CCCCC3)nc2n1 (stereo not given)	none
CC1CCCCN1C1CC(=O)N(c2ccc(Br)cc2Br)C1=O (stereo not given)	none
CC1CCCCN1C1CC(=O)N(c2ccc(Br)cc2)C1=O (stereo not given)	none
Cc1cccc(N2C(=O)c3ccc(-c4nnc(-c5ccccc5)o4)cc3C2=O)c1	none
COc1ccccc1N=c1oc2ccccc2cc1C(N)=O	none
Cn1c(=O)c2c(nc(Oc3ccc4c(c3)OCO4)n2Cc2ccc(Cl)cc2)n(C)c1=O	none
COc1ccc(-n2nc3c(c2NC(=O)c2cccc(C(F)(F)F)c2)CS(=O)C3)cc1 (stereo not given)	none
COc1cc(C2N(Cc3ccccc3)CCN2Cc2ccccc2)ccc1O	none
O=C1CN(C(=O)c2ccccc2)C(=O)CN1C(=O)c1ccccc1	none
Cc1cc(Cl)c(OCCCN2CCCC2)c(Br)c1	none
Nc1nc(-c2ccc(-c3ccccc3CN3CCOCC3)cc2)cs1	ST2 IL33 inh 34%
Cc1cc(C)n(CCC(=O)NCCc2c[nH]c3ccccc23)c(=O)n1	none
CC1CCN(S(=O)(=O)c2cn(CC(=O)Nc3ccc(S(N)(=O)=O)cc3)cn2)CC1	none
CCCCNC(=O)C1(O)c2cc(Br)ccc2NC(=O)N1c1ccccc1 (stereo not given)	none
COCCC(=O)Nc1cc(C(=O)N2CCOc3ccccc3C2)cc2nc(-c3ccccc3)n(C)c12	none
COc1cccc(C2N(c3ccc(Cl)c(Cl)c3)C(=O)C3CCCN32)c1 (stereo not given)	none
COc1ccc(CN2CCN(c3ccccc3OC)CC2)cc1OC	ST2 IL33 inh 30%
CCSc1nc(CC(=O)NCc2sc(C)nc2CC)cs1	ST2 IL33 inh 31%
COc1ccc(C2SCC(=O)N2c2ccccc2)cc1 (stereo not given)	none
Cc1ccc(S(=O)(=O)ON=C2C=CC(=O)C=C2)cc1	ST2 IL33 inh 47%
CC1=C(C#N)c2nc(N)c(C#N)c(C)c2/C1=C\c1cccc([N+](=O)[O-])c1	none
COc1ccccc1NC(=O)C1c2cc(OC)c(OC)cc2C(=O)N(C)C1c1cccs1 (stereo not given)	none
CC(C)C(=O)N1c2ccccc2NC2=C(C(=O)CCC2)C1c1ccco1 (stereo not given)	ST2 IL33 inh 30%
O=C(Cn1cnc2c(cnn2-c2ccccc2)c1=O)Nc1ccccc1F	none
Cc1cccn2c(=O)c(C=Nc3ccccc3)c(NCc3ccco3)nc12	none
Cc1ccc(C)c(S(=O)(=O)N=C2C=C(Br)C(=O)c3ccccc32)c1	ST2 IL33 inh 34%
COc1cc(/C=C/c2nc3ccccc3c(=O)n2-c2cccc([N+](=O)[O-])c2)ccc1O	none
O=C1c2ccccc2C(=O)c2c1cccc2S(=O)(=O)Nc1ccc(Cl)cc1	ST2 IL33 inh 52%
O=c1oc(/C=C/c2ccco2)nc2sc3c(c12)CCCCC3	ST2 IL33 inh 36.0%
Cc1nonc1OCC(C)(C)Nc1ccc(C(F)(F)F)cc1[N+](=O)[O-]	ST2 IL33 inh 36%
O=C(CSc1nc2ccc(NC(=O)c3cccc4ccccc34)cc2s1)NC1CC1	none
CC(C)CCNC(=O)CCS(=O)(=O)c1cccc2nonc12	ST2 IL33 inh 60%
Cc1ccc(C(c2sc3nc(C)nn3c2O)N2CCc3ccccc3C2)cc1 (stereo not given)	none
COc1cc(C(Nc2cccc(C)n2)c2ccc3ccc(C)nc3c2O)ccc1O (stereo not given)	none
CC(CNCC1CCCO1)COc1ccccc1F (stereo not given)	none
O=C(CC1CCCC1)N1CCC(CO)(Cc2cccc(C(F)(F)F)c2)CC1	none
CC(=O)OC(C)(C)C1Cc2c(ccc3ccc(=O)oc23)O1 (stereo not given)	none
Cc1ccc(N=C2c3cc([N+](=O)[O-])ccc3-c3ncccc32)cc1	none
CCOc1ccc(NC(=O)c2ccccc2OCC)c([N+](=O)[O-])c1	ST2 IL33 inh 42%
O=C1C2C3C=CC(C3)C2C(=O)N1c1ccc(Cl)c(F)c1 (stereo not given)	none
COc1ccc(-c2nc(-c3cccc([N+](=O)[O-])c3)no2)cc1OC	none
Cc1ccc(S(=O)(=O)/C=C/C#N)cc1	none
CCOc1ccccc1OCCOc1ccccc1C=O	none
CCN1C(=O)CC(c2ccccc2)Sc2ccccc21 (stereo not given)	none
O=C(Nc1cccnc1)c1ccc2nc(-c3ccccn3)c(-c3ccccn3)nc2c1	none
Cc1ccc2[nH]c3c(c2c1)CCCC3=O	none
COc1ccccc1Cc1noc(/C=C/c2ccccc2Cl)n1	none
Cc1nnsc1CN(C)CC(=O)NC1CCCCCCC1	none
O=C(c1ccc([N+](=O)[O-])cc1)N1CCN(c2ccccn2)CC1	none
COc1cccc(-c2n[nH]c3c2CN(C(=O)c2cc(C(C)C)no2)CC3)c1	none
COc1cc(S(=O)(=O)N2CCN(c3nc(C)cc(N4CCCC4)n3)CC2)c(C)cc1C	none
CC(CC(=O)NCc1ccccn1)c1ccccc1 (stereo not given)	none
CN1CCc2c(cc(O)c(O)c2Cl)C(c2cccc(Cl)c2)C1 (stereo not given)	ST2 IL33 inh 39.0%
O=S(=O)(Nc1ccc(Cl)cc1)c1cccc2cccnc12	none
Cc1ccc(N=Cc2c(Nc3cccc(Cl)c3)nc3c(C)cccn3c2=O)cc1	none
O=C1NCC(=O)N2CCN(C(=O)c3ccc4cccc(F)c4n3)CC12 (stereo not given)	none
COc1ccc(CN2C(=Nc3ccccc3)S[C@H]3[C@@H]2[C@@H](O)[C@H](O)C[C@@H]3C(N)=O)cc1	none
COc1ccccc1C(CC(=O)O)c1ccco1 (stereo not given)	none
c1ccc(C2=NN3COc4ccccc4C3C2)cc1 (stereo not given)	none
COc1ccc(NS(=O)(=O)c2ccc(NC(=O)c3ccccc3C(=O)O)cc2)nn1	none
CCOC(=O)Cn1c(=O)n(-c2ccc(F)cc2)c2nc(-c3ccc(F)c(F)c3)nc(C(N)=O)c21	none
COc1cc(OC)c(C2C(C#N)=C(N)Oc3n[nH]c(C)c32)c(OC)c1 (stereo not given)	none
Cc1ccc2[nH]c(C(=O)N(C)C(C)c3ccon3)c(C)c2c1 (stereo not given)	none
O=C(N1CCOC(C(F)(F)F)C1)C1(S(=O)(=O)c2ccccc2)CC1 (stereo not given)	none
COc1ccccc1CNc1ccc([N+](=O)[O-])cn1	none
CCOC(=O)N1CCN(C2CCCN(C(=O)c3cc(=O)n(C)c(=O)n3C)C2)CC1 (stereo not given)	none
CC(C)Oc1ccc(C(O)=C2C(=O)C(=O)N(c3ccccn3)C2c2cccs2)cc1 (stereo not given)	none
CC(=C/c1ccccc1)/C=C1/SC(=O)N(c2ccc(O)cc2)C1=O	ST2 IL33 inh 45%
COc1ccc2nc(SCCc3ccccc3)nc(C)c2c1	none
Cc1ccc(C2=N/C(=C\c3cccnc3)C(=O)O2)cc1[N+](=O)[O-]	none
CN1CCN(Cc2cc([N+](=O)[O-])ccc2O)CC1	none
COc1ccc(CCN(C)C2CCCN(Cc3cnc(SC)nc3)C2)cc1OC (stereo not given)	none
O=C1NCCN(Cc2cccs2)C1CC(=O)N1CCCCCC1 (stereo not given)	none
COc1ccc(N=Cc2c(O)ccc3oc4c(c23)CCCC4)cc1	ST2 IL33 inh 40%
Cc1ccc(C)c(S(=O)(=O)N=C(c2ccc(Cl)cc2)N(C)C)c1	ST2 IL33 inh 78%
COc1cc([N+](=O)[O-])cc(C=Nc2ccc3oc(-c4ccccc4C)nc3c2)c1O	none
